# Compounds without any hit were thinned out: in the full panel of roughly 83,000, 20% have a hit.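 Assay: single dose, 48 h. Readout: percent growth (0 = no net growth; negative = cell death). Active: <10.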 Values without a mark were called inactive. Calls of active or inactive are those of the source.
# Tests used:
# Experiment in all cases: NCI-60 one-dose screen, 48 h (100 = growth as untreated, 0 = no growth, -100 = all killed)
# Details in all cases: 10 µM
# RPMI-8226 leukemia = test system: RPMI-8226 leukemia
# OVCAR-8 ovarian = test system: OVCAR-8 ovarian
# OVCAR-5 ovarian = test system: OVCAR-5 ovarian
# OVCAR-4 ovarian = test system: OVCAR-4 ovarian
# SK-OV-3 ovarian = test system: SK-OV-3 ovarian
# IGROV1 ovarian = test system: IGROV1 ovarian
# OVCAR-3 ovarian = test system: OVCAR-3 ovarian
# HS 578T breast = test system: HS 578T breast
# NCI/ADR-RES ovarian = test system: NCI/ADR-RES ovarian
# T-47D breast = test system: T-47D breast
# BT-549 breast = test system: BT-549 breast
# MDA-MB-435 melanoma = test system: MDA-MB-435 melanoma
# SW-620 colon = test system: SW-620 colon
# MCF7 breast = test system: MCF7 breast
# HCT-116 colon = test system: HCT-116 colon
# HCC-2998 colon = test system: HCC-2998 colon
# KM12 colon = test system: KM12 colon
Compound,growth (RPMI-8226 leukemia),growth (OVCAR-8 ovarian),growth (OVCAR-5 ovarian),growth (OVCAR-4 ovarian),growth (SK-OV-3 ovarian),growth (IGROV1 ovarian),growth (OVCAR-3 ovarian),growth (HS 578T breast),growth (NCI/ADR-RES ovarian),growth (T-47D breast),growth (BT-549 breast),growth (MDA-MB-435 melanoma),growth (SW-620 colon),growth (MCF7 breast),growth (HCT-116 colon),growth (HCC-2998 colon),growth (KM12 colon)
Cc1ccc(N=Nc2c(N)nc(N)[nH]c2=O)cc1C,97.8%,104%,105%,105%,99.2%,92.6%,110%,108%,103%,96%,98.5%,95.1%,102%,94.4%,96.8%,113%,111%
CN(Cc1ccccc1)Cc1ccc([N+](=O)[O-])cc1I,91.9%,102%,93.7%,91%,94.9%,92.5%,98.9%,95.4%,103%,93.9%,87.7%,102%,89%,91.6%,84%,106%,93.2%
Cc1nc2c(c(=O)[nH]1)OCN(Cc1ccccc1)C2,101%,99.1%,109%,96.1%,93.7%,100%,103%,109%,107%,97.8%,102%,112%,102%,102%,100%,104%,104%
C/C(N)=C(\C#N)C(=O)c1ccccc1,99.2%,103%,97.9%,104%,99.5%,101%,112%,111%,105%,94.1%,113%,100%,106%,96.6%,102%,102%,107%
Cn1c([N+](=O)[O-])cnc1/C=C1\Oc2cc(Cl)ccc2C1=O,11.7%,-13.3% (active),29.1%,55%,-7.2% (active),-22% (active),-33.3% (active),-2.19% (active),-0.2% (active),86.6%,-32.6% (active),-78% (active),-47.3% (active),19%,3.24% (active),4.36% (active),1.65% (active)
c1ccc(CP(Cc2ccccc2)c2ccccc2)cc1,92.7%,94.8%,102%,113%,100%,78.6%,112%,117%,101%,116%,96.2%,75.5%,105%,96.7%,100%,101%,103%
S=C1SCC(c2ccccc2)S1 (stereo not drawn),102%,103%,106%,93.8%,104%,114%,121%,143%,112%,99.6%,109%,102%,111%,99.4%,107%,114%,117%
O=C(Nc1nc(-c2ccccc2Cl)cs1)c1cc(-c2ccc(Cl)cc2)nc2ccc(Cl)cc12,14%,1.38% (active),102%,44%,82%,24.4%,2.87% (active),14.9%,2.23% (active),64.3%,-9.33% (active),-46.9% (active),26.7%,11.2%,6.81% (active),90.7%,12.4%
CN1CCC(CNc2cc(C3(C(=O)Nc4cc(C(=O)Nc5ccc(Cl)c(C(F)(F)F)c5)ccc4F)CC3)ncn2)CC1,-32% (active),44.3%,71.6%,81.1%,45.9%,54.8%,29.4%,13.6%,86.7%,63.7%,52.5%,-53.1% (active),-9.83% (active),-43% (active),8.41% (active),22.8%,36.1%

# Reference: PubChem BioAssay (NCI)
